Some test systems named below: DU-145 prostate; K-562 leukemia; MALME-3M melanoma; MDA-MB-231 breast; RXF 393 renal; SF-268 CNS; SF-295 CNS; SF-539 CNS; M14 melanoma; HCT-15 colon; HT29 colon; SNB-75 CNS; SNB-19 CNS; U251 CNS; PC-3 prostate; SK-MEL-5 melanoma; UACC-62 melanoma; LOX IMVI melanoma; SK-MEL-28 melanoma; UACC-257 melanoma.
Test in all cases: NCI-60 one-dose screen, 48 h (100 = growth as untreated, 0 = no growth, -100 = all killed)
Conditions in all cases: 10 µM unless noted

The values below come from PubChem BioAssay (NCI).

This is part of a sample that, as a whole, favours compounds with a hit. Of some 83,000 tested, about 20% had one in any assay.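 Single-concentration screen, 48 h exposure, 96-well plates. Endpoint: percent growth. Below 10 = active.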 Values without a mark were called inactive. Active and inactive are the calls of the source.

In the case of `COC(=O)C1CCc2sc3ncnc(Nc4cn[nH]c4C(=O)Nc4ccc(CN5CCN(C)CC5)cc4)c3c21` (stereo not given), the growth in the assay with DU-145 prostate was -44.6% (active); in the assay with K-562 leukemia, -24% (active); in the assay with MALME-3M melanoma, -72.3% (active); with MDA-MB-231 breast, -0.275% (active); in the assay on RXF 393 renal it was -78.9% (active); in the assay on SF-268 CNS it was -1.56% (active). Besides, the growth in the assay on SF-295 CNS is 26.4%; in the assay with SF-539 CNS, -77.3% (active); in the assay on M14 melanoma, -0.905% (active); in the assay on HCT-15 colon, 7.28% (active); in the assay on HT29 colon it was -0.301% (active); with SNB-75 CNS it was -22.4% (active). Besides, the growth was 21.6% in the assay on SNB-19 CNS; -24.2% (active) in the assay on U251 CNS; 9.88% (active) in the assay on PC-3 prostate; -59.3% (active) in the assay on SK-MEL-5 melanoma; 58.8% in the assay on UACC-62 melanoma; 0.377% (active) with LOX IMVI melanoma. The growth in the assay with SK-MEL-28 melanoma was 23.5%.
As for `O=C(c1c(F)ccc(NS(=O)(=O)N2CC[C@@H](F)C2)c1F)c1c[nH]c2ncc(-c3cnc(C4CC4)nc3)cc12`, the growth in the assay on DU-145 prostate is 49.9%; in the assay on K-562 leukemia it was 15.8%; in the assay on MALME-3M melanoma, 0.406% (active); with MDA-MB-231 breast, 35.5%; in the assay on RXF 393 renal it was 10%; with SF-268 CNS, 49.4%. Also, the growth is 42.8% in the assay on SF-295 CNS; 53.5% with SF-539 CNS; -21.3% (active) with UACC-257 melanoma; -0.512% (active) in the assay on M14 melanoma; 44.1% with HCT-15 colon; 37.7% in the assay on SNB-75 CNS. In addition, the growth in the assay with SNB-19 CNS was 52.8%; with U251 CNS, 42.4%; in the assay with PC-3 prostate it was 46.5%; in the assay on SK-MEL-5 melanoma, 22%; in the assay with UACC-62 melanoma it was -22.9% (active); in the assay on LOX IMVI melanoma, 15.9%. In the assay on SK-MEL-28 melanoma, the growth was -5.44% (active).
As for `Cn1cc(-c2ccc(F)c(C(F)(F)F)c2)nc1C1CCN(c2ncnc3[nH]ncc23)CC1`, the growth in the assay with DU-145 prostate was 77.3%; in the assay on K-562 leukemia, 77.8%; in the assay on MALME-3M melanoma, 76.5%; in the assay on MDA-MB-231 breast, 72.5%; in the assay on RXF 393 renal it was 56.7%; in the assay on SF-268 CNS, 44.7%. Besides, the growth with SF-295 CNS is 70.8%; in the assay with SF-539 CNS it was 51.5%; in the assay with UACC-257 melanoma, 74.3%; in the assay with M14 melanoma it was 83.4%; with HCT-15 colon it was 70%; with SNB-75 CNS, -15% (active). Besides, the growth with SNB-19 CNS was 52.5%; in the assay with U251 CNS it was 48%; in the assay with PC-3 prostate, 71%; in the assay with SK-MEL-5 melanoma, 95.1%; in the assay with UACC-62 melanoma, 75.7%; with LOX IMVI melanoma, 69.4%. Besides, in the assay with SK-MEL-28 melanoma, the growth is 86.2%.
Regarding `Cc1cccc(C)c1N1C(c2ccccc2)=NNC12C=CC(=O)c1c(O)cccc12` (stereo not given), the growth is 93.7% with DU-145 prostate; 46.5% in the assay on K-562 leukemia; 62.7% with MALME-3M melanoma; 91.9% with MDA-MB-231 breast; 105% with RXF 393 renal; 84.3% in the assay on SF-268 CNS. Also, the growth in the assay with SF-295 CNS is 61.3%; in the assay on SF-539 CNS, 67.1%; in the assay on UACC-257 melanoma, 58.5%; with M14 melanoma it was 54.2%; with HCT-15 colon, 32.8%; in the assay on HT29 colon, 89.4%. Besides, the growth in the assay with SNB-75 CNS is 96.7%; with U251 CNS, 40.9%; in the assay on PC-3 prostate, 38.8%; in the assay with SK-MEL-5 melanoma, -37.2% (active); in the assay with UACC-62 melanoma, 24.5%; with LOX IMVI melanoma, 7.95% (active). Moreover, the growth in the assay on SK-MEL-28 melanoma is 110%.
Consider `C=C1CC[C@@H]2[C@](C)(COC(C)=O)[C@H](OC(C)=O)CC[C@@]2(C)[C@@H]1C/C=C1/C(=O)OC[C@H]1OC(C)=O`, for which the growth in the assay on DU-145 prostate was 50.9%; with K-562 leukemia, 11.1%; with MALME-3M melanoma, 77.7%; in the assay on MDA-MB-231 breast, 95.8%; in the assay with RXF 393 renal it was -7.35% (active); in the assay with SF-268 CNS, 87.1%. Besides, the growth was 95% in the assay on SF-295 CNS; 8.54% (active) in the assay with SF-539 CNS; 66.5% in the assay with UACC-257 melanoma; 35.4% with M14 melanoma; -23% (active) with HCT-15 colon; 44.9% in the assay on SNB-75 CNS. The growth is 83% in the assay on SNB-19 CNS; 54% in the assay on U251 CNS; 88.5% in the assay on PC-3 prostate; 56.2% in the assay with SK-MEL-5 melanoma; 29.7% in the assay on UACC-62 melanoma; -74.4% (active) with LOX IMVI melanoma. In addition, in the assay on SK-MEL-28 melanoma, the growth was 37.8%.
`COc1cc(C2CC(c3ccc(Cl)cc3)=NN2c2ccc(Cl)cc2)cc(OC)c1OC` (stereo not given): the growth in the assay on DU-145 prostate was 106%; in the assay with K-562 leukemia, 93.8%; in the assay with MALME-3M melanoma, 92%; in the assay with MDA-MB-231 breast, 79.8%; in the assay with RXF 393 renal, 89.6%; in the assay with SF-268 CNS it was 90.6%. The growth in the assay on SF-295 CNS was 95.3%; in the assay on SF-539 CNS, 93.9%; in the assay with M14 melanoma, 90.3%; in the assay on HCT-15 colon, 91.2%; in the assay on HT29 colon it was 94.7%; in the assay on SNB-75 CNS, 58.7%. For the same compound, the growth in the assay on SNB-19 CNS was 88.1%; with U251 CNS, 85.1%; in the assay with PC-3 prostate it was 64.1%; in the assay with SK-MEL-5 melanoma it was 97.9%; in the assay on UACC-62 melanoma it was 77%; in the assay on LOX IMVI melanoma, 99.8%.
For `O=S1(=O)OC(c2cc(Cl)c(O)c(Br)c2)(c2cc(Cl)c(O)c(Br)c2)c2ccccc21`, the growth in the assay on DU-145 prostate is 114%; with K-562 leukemia it was 109%; in the assay with MALME-3M melanoma it was 115%; in the assay with MDA-MB-231 breast, 94.8%; in the assay on RXF 393 renal, 109%; with SF-268 CNS, 106%. Moreover, the growth is 127% in the assay with SF-295 CNS; 94.6% with SF-539 CNS; 95.4% in the assay with UACC-257 melanoma; 99.4% with M14 melanoma; 105% in the assay with HCT-15 colon; 83.4% in the assay with SNB-75 CNS. In addition, the growth is 102% in the assay on SNB-19 CNS; 101% with U251 CNS; 84.3% with PC-3 prostate; 107% in the assay with SK-MEL-5 melanoma; 96.5% in the assay with LOX IMVI melanoma; 118% in the assay on SK-MEL-28 melanoma.
As for `COc1cc(OC)c(/C=C/S(=O)(=O)Cc2ccc(OC)c(NCC(=O)O)c2)c(OC)c1`, the growth in the assay with DU-145 prostate is 7.91% (active); with K-562 leukemia, 8.38% (active); with MALME-3M melanoma, 54.6%; in the assay with MDA-MB-231 breast, 39.7%; in the assay with RXF 393 renal, 36.9%; with SF-268 CNS, 30.3%. The growth with SF-295 CNS was 15.5%; with SF-539 CNS, -17.1% (active); with UACC-257 melanoma, 48.7%; with M14 melanoma, 12.6%; with HCT-15 colon, 11.8%; with HT29 colon it was 0.285% (active). The growth was 18.2% in the assay on SNB-75 CNS; 11.4% in the assay on U251 CNS; 21.9% in the assay with PC-3 prostate; -12.1% (active) with SK-MEL-5 melanoma; 37.4% in the assay with UACC-62 melanoma; 16% in the assay on LOX IMVI melanoma. Also, the growth in the assay with SK-MEL-28 melanoma was 65.9%.
